The target of experiment [1] is Cytochrome P450 3A4 (Homo sapiens) (UniProt P08684). In words: qHTS Assay for Activators of Cytochrome P450 3A4 (AID 885). Also: nearly all actives have a fitted effect of over 65% in size. The procedure, abridged:
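20nM CYP3A4 + 25uM Luciferin-PPXE (=KM), 200mM KPO4; cpd 10 min RT; NADPH regen, 60 min RT; stop w/ detection buffer, 20 min; luminescence. Normalized to 57 uM ketoconazole.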
In general terms: In qHTS, concentration-response curves come from the screen itself.

Experiment [2] in a line: qHTS Assay for Identification of Small Molecule Antagonists for NFkB Signaling Pathway (AID 895; active = well fitted inhibition curve with a large enough effect in the signal ratio, with a control signal flat, not every such curve was filed as active; the % refers to the signal ratio). The procedure, abridged:
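ME-180 NFkB-bla cells (beta-lactamase under NFkB response element), plated overnight, treated with compound then 10 pM TNF alpha (about EC50) for 5 hrs at 37 C. LiveBLAzer FRET read at 460/530 nm emission, 405 nm excitation.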

Experiment [3] can be described thus: qHTS Assay for Identification of Small Molecule Agonists for Thrombopoietin (TPO) Signaling Pathway (AID 917). Also: potency is read from the fitted curve at half-maximal effect. The following applies: TPO signaling pathway reporter cells, agonist qHTS; stimulated with TPO at its EC50. The procedure, abridged:
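IL-3-dependent murine pro-B Ba/F3 cells, stably transfected with human TPO receptor and GpIIb-promoter luciferase, are incubated 24 hrs at 37 C with test compound and 26 pM TPO; luciferase signal is read after 10 min at room temperature.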

Experiment [4] addresses Muscarinic acetylcholine receptor M1 (Rattus norvegicus) (UniProt P08482). In words: qHTS Assay for Antagonists of Acetylcholine Muscarinic M1 Receptor: Measurement of IP-One Response (AID 944). Also: nearly all actives have a fitted effect of over 75% in size. The procedure, abridged: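 CHO cells expressing rat M1 receptor, recovered overnight, were pre-incubated 10 min with compound, then stimulated 30 min with carbachol at EC80 (200 nM) in LiCl-containing buffer, pH 7.4. IP1 accumulation was read by HTRF (620/665 nm).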

The target of experiment [5] is Pyruvate kinase (Leishmania mexicana) (UniProt Q27686). In words: qHTS Validation Assay for Inhibitors of Leishmania Mexicana Pyruvate Kinase (AID 945). The procedure, abridged: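 Purified LmPYK (E451W mutant, 0.2 nM) was incubated 1 h at room temperature with 0.5 mM PEP and 0.1 mM ADP in 50 mM imidazole pH 7.2, 50 mM KCl, 7 mM MgCl2; ATP formed was read by PKLight luminescence, normalized to DMSO wells.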

Experiment [6] addresses Pyruvate kinase PKM (Homo sapiens) (UniProt P14618). In words: qHTS Assay for Activators of Human Muscle Pyruvate Kinase (AID 954; active = well fitted curve in the direction sought with a large enough effect, not every such curve was filed as active). The procedure, abridged: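 Luminescence from a luciferase ATP-detection/stop reagent reported PKM2 activity. Reactions contained 0.1 nM purified human enzyme, 0.5 mM PEP, 0.1 mM ADP and 7 mM MgCl2 at pH 7.2, run 1 h at RT.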
For experiment [7], the target named is Alpha-galactosidase A (Homo sapiens) (UniProt P06280). In words: Counterscreen for Glucocerebrosidase Inhibitors: qHTS Assay for Human alpha-Galactosidase at pH 4.5 (AID 992). The procedure, abridged: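 Enzyme at 2 nM final was combined with compound (0.7 nM to 77 uM) and 80 uM 4-methylumbelliferyl alpha-D-galactopyranoside in 50 mM citric acid, 0.005% Tween-20, pH 4.5. After 20 min at room temperature, fluorescence was read (Ex 365/Em 440 nm); AC50 came from Hill fits.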
On the technique in general: The purpose of a counterscreen is to sort out artefacts and off-target activity.

Experiment [8] concerns the target alpha-glucosidase (Oryza sativa, rice) (UniProt Q653V4). In words: Counterscreen for Glucocerebrosidase Inhibitors: qHTS Assay for Rice alpha-Glucosidase at pH 5.0 (AID 997). The procedure, abridged: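 Rice alpha-glucosidase (4 nM final) with 400 uM 4-methylumbelliferyl-alpha-D-glucopyranoside in citrate buffer pH 5.0, 20 min at room temperature, stopped at pH 10; fluorescence 365/440 nm, compounds 0.7 nM–77 uM, AC50 from Hill fits.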

The nature of experiment [9]: Validation of Assay for Modulators of Lamin A Splicing (AID 1459; active = well fitted curve in the direction sought with a large enough effect in the signal ratio; the % refers to the signal ratio;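 also: cells exposed to compound for two days before reading; ratio rise marks activators and ratio drop marks inhibitors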). The procedure, abridged:
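Dual-reporter HeLa S3 line (lamin A-EGFP minigene, DsRed2) treated with compounds 48 hrs, 0.5% DMSO final. Endpoint: EGFP/DsRed2 total intensity ratio from laser-scanning microplate cytometry.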

The target in experiment [10] is DNA repair nuclease/redox regulator APEX1 (Homo sapiens) (UniProt P27695). In words: qHTS Validation Assay for Inhibitors of the Human Apurinic/apyrimidinic Endonuclease 1 (APE1) (AID 1705;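 also: TAMRA fluorescence gain over two minutes as APE1 cuts a quenched THF abasic duplex; series mostly up to about 57 µM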). The procedure, abridged:
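Substrate: 50 nM final fluorophore/quencher THF-abasic duplex. Enzyme preincubated with compounds 15 min, RT. Progress derived from fluorescence difference, third minus first kinetic read.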

Experiment [11] in a line: Counterscreen for APE1 Inhibitors: Fluorescent Dye Displacement Validation Assay (AID 1707). The procedure, abridged:
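Thiazole Orange displacement from dsDNA: 250 nM ThO with 50 nM TAMRA-labelled abasic-site (tetrahydrofuran) duplex in 50 mM Tris-HCl pH7.5, 50mM NaCl, 2 mM MgCl2, 0.01% Tween-20. Loss of endpoint fluorescence (ex 480 nm, em 540 nm) flags DNA binders.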

Experiment [12] concerns the target Endonuclease 4 (Escherichia coli (strain K12)) (UniProt P0A6C1). In words: Counterscreen for APE1 Inhibitors: qHTS Validation Assay for Inhibitors of Endonuclease IV (AID 1708). The procedure, abridged: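 Cleavage of a quenched abasic-site DNA duplex (50 nM, 5'-TAMRA, 3'-BHQ-2) by 2 nM enzyme is followed as fluorescence increase. Compounds are preincubated with enzyme 15 min at room temperature before substrate addition.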

A short description of experiment [13]: qHTS for differential inhibitors of proliferation of Plasmodium falciparum line GB4 (AID 1816).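 Also: parasite growth measured after 72 h incubation.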
Experiment [14] can be described thus: qHTS for differential inhibitors of proliferation of Plasmodium falciparum line 3D7 (AID 1876).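 Also: parasite growth measured after three days of culture.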
A short description of experiment [15]: qHTS for differential inhibitors of proliferation of Plasmodium falciparum line D10 (AID 1877).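 Also: parasites grown with compound for 72 h before DNA staining.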
The nature of experiment [16]: qHTS for differential inhibitors of proliferation of Plasmodium falciparum line Dd2 (AID 1882).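 Also: series mostly up to about 29 µM; compound exposure of 72 h on infected erythrocytes; nearly all actives have a fitted effect of over 65% in size.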 The procedure, abridged:
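SYBR Green I DNA fluorescence read-out, ex 485/em 535 nm. Signals were normalized to 0.29 uM artemisinin and DMSO wells, then corrected using vehicle-only plates flanking each stack. Parasite growth ran 72 h in erythrocytes before lysis.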

Experiment [17] concerns the target Cytochrome P450 3A4 (Homo sapiens) (UniProt P08684). In words: qHTS Assay for Inhibitors and Substrates of Cytochrome P450 3A4 (AID 884). Also: nearly all actives have a fitted effect of over 50% in size. Also: potency is read from the fitted curve at half-maximal effect. The procedure, abridged: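 20 nM human CYP3A4 with 25 uM Luciferin-PPXE (at KM) in 200 mM KPO4, preincubated 10 min with compound; NADPH regeneration started a 60 min RT reaction. Luciferin detected by luminescence, normalized to 57 uM ketoconazole as full inhibition.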

Experiment [18] can be described thus: Confirmation and Secondary Assay for Modulators of Hemoglobin Beta Chain Splicing at IVS2 654 locus (AID 910).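 Also: HeLa cells stably carrying EGFP split by mutant beta-globin IVS2-654 intron.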 The procedure, abridged: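 HeLa cells stably expressing EGFP interrupted by β-globin IVS2-654 intron, seeded overnight in Opti-MEM/2% FCS, then treated 2 days at 37 °C. Restored splicing read as total peak GFP intensity per well by laser scanning cytometry (488 nm excitation, 500–520 nm emission); 500 nM antisense PNA as control.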

Experiment [19] can be described thus: Confirmation and Secondary Assay for Modulators of Hemoglobin Beta Chain Splicing at IVS2 705 locus (AID 930).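 Also: HeLa cells stably expressing the EGFP-705 splicing reporter; series mostly up to about 46 µM.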 The procedure, abridged: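 Restored EGFP fluorescence after 2-day compound exposure reports splicing correction in IVS2-705 EGFP reporter HeLa cells; positive control was 500 nM splice-blocking PNA oligo. Signal measured as well total peak GFP intensity (488 nm excitation).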

Experiment [20] has as its target Cytochrome P450 2C19 (Homo sapiens) (UniProt P33261). In words: qHTS Assay for Inhibitors and Substrates of Cytochrome P450 2C19 (AID 899). Also: nearly all actives have a fitted effect of over 60% in size. The procedure, abridged:
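Luminescent read-out of luciferin formed from Luciferin-H EGE (10uM, equal to KM). Enzyme 5nM in 50mM KPO4; compound added, 10 min at 37C, then NADPH regenerating system for 60 min at 37C. Full inhibition defined by 57uM ketoconazole.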

Results filed as inconclusive are left out. Active and inactive are the calls of the source. Unless noted, calls follow the shape of the dose curve; as a rule, active = well fitted curve in the direction sought with a large enough effect; inconclusive = small, poorly fitted or top-dose-only effect, or another doubt; inactive = no such curve, though single readings can be large; an effect the other way counts as inactive or inconclusive.

Outcome and Potency data for 9 molecules are collected here from PubChem BioAssay (NCATS).

Sequence of Cytochrome P450 3A4 (Homo sapiens) (P08684 whole entry, looked up): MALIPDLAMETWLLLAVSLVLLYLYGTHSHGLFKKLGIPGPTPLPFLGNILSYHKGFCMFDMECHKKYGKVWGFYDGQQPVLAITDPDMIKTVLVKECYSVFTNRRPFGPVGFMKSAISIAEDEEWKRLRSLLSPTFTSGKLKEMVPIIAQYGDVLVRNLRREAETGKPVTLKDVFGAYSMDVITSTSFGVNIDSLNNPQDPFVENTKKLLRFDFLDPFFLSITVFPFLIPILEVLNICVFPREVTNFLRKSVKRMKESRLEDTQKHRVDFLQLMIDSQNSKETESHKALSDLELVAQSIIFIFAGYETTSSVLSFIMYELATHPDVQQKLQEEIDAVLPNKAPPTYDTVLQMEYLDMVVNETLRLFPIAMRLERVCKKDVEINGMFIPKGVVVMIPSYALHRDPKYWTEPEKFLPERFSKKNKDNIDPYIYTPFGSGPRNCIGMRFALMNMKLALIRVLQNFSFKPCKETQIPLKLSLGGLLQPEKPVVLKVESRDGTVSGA
Sequence of DNA repair nuclease/redox regulator APEX1 (Homo sapiens) (P27695 whole entry, looked up): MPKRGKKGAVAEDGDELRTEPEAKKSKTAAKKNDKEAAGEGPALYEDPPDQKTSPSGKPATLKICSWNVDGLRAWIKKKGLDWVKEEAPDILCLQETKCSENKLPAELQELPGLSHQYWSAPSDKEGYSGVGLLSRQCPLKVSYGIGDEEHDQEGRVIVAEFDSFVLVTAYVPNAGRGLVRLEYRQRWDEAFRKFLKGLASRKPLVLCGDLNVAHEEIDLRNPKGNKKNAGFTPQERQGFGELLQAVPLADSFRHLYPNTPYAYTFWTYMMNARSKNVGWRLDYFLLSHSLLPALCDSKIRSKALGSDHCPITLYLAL
Sequence of Pyruvate kinase (Leishmania mexicana) (Q27686 2-499 E452W): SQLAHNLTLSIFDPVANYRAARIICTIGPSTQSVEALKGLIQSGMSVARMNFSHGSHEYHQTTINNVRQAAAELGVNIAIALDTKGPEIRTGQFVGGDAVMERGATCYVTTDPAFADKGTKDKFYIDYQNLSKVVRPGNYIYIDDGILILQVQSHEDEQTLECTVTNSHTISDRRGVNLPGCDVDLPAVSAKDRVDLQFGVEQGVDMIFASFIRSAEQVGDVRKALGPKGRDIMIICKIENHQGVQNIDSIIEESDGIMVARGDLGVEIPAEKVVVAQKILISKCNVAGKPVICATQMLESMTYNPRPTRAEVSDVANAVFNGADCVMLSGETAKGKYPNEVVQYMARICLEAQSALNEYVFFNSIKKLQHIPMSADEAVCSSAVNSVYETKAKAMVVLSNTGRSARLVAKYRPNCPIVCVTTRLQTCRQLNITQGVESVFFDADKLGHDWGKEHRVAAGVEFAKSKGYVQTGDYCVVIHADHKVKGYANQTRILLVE
Sequence of Alpha-galactosidase A (Homo sapiens) (P06280 whole entry, looked up): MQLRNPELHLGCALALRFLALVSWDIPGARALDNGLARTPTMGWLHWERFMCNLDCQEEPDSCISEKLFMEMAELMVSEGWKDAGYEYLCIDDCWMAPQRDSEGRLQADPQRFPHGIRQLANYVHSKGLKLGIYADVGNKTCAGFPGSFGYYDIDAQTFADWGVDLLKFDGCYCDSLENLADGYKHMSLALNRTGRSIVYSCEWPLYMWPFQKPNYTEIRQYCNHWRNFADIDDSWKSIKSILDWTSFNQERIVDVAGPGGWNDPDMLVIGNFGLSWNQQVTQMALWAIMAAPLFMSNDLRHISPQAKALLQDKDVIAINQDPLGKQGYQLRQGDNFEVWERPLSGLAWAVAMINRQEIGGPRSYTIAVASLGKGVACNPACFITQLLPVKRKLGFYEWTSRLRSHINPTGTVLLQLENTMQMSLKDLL
Sequence of Pyruvate kinase PKM (Homo sapiens) (P14618 whole entry, looked up): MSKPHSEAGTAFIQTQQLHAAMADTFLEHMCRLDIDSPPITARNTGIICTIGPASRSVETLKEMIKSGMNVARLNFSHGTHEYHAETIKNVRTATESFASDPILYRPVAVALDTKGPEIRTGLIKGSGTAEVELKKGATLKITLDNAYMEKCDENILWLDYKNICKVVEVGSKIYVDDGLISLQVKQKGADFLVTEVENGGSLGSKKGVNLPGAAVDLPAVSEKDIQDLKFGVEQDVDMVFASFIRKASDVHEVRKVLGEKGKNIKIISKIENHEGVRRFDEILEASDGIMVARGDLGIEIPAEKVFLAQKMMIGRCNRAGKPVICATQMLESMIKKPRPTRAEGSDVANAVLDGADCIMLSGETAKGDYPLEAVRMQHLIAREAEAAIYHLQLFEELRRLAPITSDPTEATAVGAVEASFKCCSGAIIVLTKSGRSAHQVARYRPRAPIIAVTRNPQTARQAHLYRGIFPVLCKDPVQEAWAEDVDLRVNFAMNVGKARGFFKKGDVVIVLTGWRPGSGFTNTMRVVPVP
Sequence of Cytochrome P450 2C19 (Homo sapiens) (P33261 whole entry, looked up): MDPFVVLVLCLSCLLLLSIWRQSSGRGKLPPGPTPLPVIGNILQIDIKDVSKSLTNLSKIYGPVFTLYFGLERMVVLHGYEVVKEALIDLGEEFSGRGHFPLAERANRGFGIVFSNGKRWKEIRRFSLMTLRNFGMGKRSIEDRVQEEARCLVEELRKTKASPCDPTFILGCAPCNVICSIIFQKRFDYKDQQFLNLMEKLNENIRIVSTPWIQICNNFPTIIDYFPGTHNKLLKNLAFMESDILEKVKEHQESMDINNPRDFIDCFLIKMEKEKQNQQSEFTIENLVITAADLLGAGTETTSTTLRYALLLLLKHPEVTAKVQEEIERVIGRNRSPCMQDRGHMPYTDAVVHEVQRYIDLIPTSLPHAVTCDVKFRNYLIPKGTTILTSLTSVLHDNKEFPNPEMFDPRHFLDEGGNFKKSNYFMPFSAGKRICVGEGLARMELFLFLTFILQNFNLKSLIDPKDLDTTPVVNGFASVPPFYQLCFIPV
Sequence of Muscarinic acetylcholine receptor M1 (Rattus norvegicus) (P08482 whole entry, looked up): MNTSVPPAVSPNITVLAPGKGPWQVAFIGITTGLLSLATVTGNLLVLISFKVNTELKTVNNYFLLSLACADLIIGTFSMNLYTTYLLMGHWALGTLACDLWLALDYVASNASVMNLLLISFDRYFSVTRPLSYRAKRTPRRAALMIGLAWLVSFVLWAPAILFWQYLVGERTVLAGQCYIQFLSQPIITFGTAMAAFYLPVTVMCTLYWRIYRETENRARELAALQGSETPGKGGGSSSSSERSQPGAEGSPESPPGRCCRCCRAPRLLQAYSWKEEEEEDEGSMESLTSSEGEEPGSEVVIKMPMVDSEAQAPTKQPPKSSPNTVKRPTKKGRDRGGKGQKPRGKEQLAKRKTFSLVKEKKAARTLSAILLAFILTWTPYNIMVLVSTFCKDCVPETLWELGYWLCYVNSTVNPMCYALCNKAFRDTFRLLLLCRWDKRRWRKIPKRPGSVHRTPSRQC

With `O=c1c2ccccc2nc2n1CCc1c-2[nH]c2ccccc12`, the molecule was called inactive in experiment [1], in experiment [2], in [4], in experiment [5], in [6] and in experiment [7]. Moreover, the call in experiment [8], in [9], in experiment [10], in [11], in experiment [12] and in [13] was inactive. Besides, the call in [14], in experiment [15] and in experiment [16] was inactive. In experiment [3], the Potency is 0.316 µM (active).
For `COc1c(N2C[C@@H]3CCCN[C@H]3C2)c(F)cc2c(=O)c(C(=O)O)cn(C3CC3)c12`, the Potency result in experiment [17] was “inactive”. The outcome in experiment [18] and in experiment [19] was inactive.
In the case of `CC[C@H](CO)Nc1nc(NCc2ccccc2)c2ncn(C(C)C)c2n1`, the result in [10], in experiment [11] and in experiment [12] was inactive.
Turning to `Nc1ccc(S(=O)(=O)Nc2ncccn2)cc1`, the molecule was classed as inactive in [18] and in [19].
`Cc1coc2c1C(=O)C(=O)c1c-2ccc2c1CCCC2(C)C`: in experiment [17], the Potency entry is “inactive”. In addition, the result in experiment [18] and in [19] was inactive.
As for `O=C(O)[C@H](Cc1c[nH]c2ccccc12)N1C(=O)c2ccccc2C1=O`, the result in experiment [20] was inactive.
Take `CC[C@@]1(O)C(=O)OCc2c1cc1n(c2=O)Cc2cc3cc(O)ccc3nc2-1`: the call in experiment [19] was inactive.
On to `O=C(O)c1ccc2cc(-c3ccc(O)c(C45CC6CC(CC(C6)C4)C5)c3)ccc2c1`, for which the Potency in [17] is 31.6 µM (active). The result in experiment [1] was inactive.
For `CC(C)c1ccc(Cn2ccc3c4c(N)nc(NC5CC5)nc4ccc32)cc1`, in that order: 6.31 µM (active) and “inactive”.
